The campaign covered roughly 300,000 compounds. About 480 (0.16%) were called active.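 Rule for the calls: active = inhibition over 29.93%, a cutoff 3 SD above the screen mean, later confirmed by dose response; inconclusive = inhibition over 29.93% but no dose response follow-up; inactive = inhibition at most 29.93% or unconfirmed.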 Only a sample is shown. Potency and affinity values are given separately. Peptide text beside a SMILES is read from it. * marks the point of attachment. Boc = CC(C)(C)OC(=O)*
Assay: inhibitors of PhoP regulon expression, primary screen, Salmonella Typhimurium, GFP reporter (AID 1863);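 note: 0% = low Mg2+ inducing control and 100% = high Mg2+ repressing control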
Conditions: S. Typhimurium PhoP-regulated promoter GFP reporter, 4 h; at 50 µM; active compounds read high

inhibition, inactive:
O=C(NCc1ccccn1)Nc1ccccc1Cl -6.1%
CCN(CCN1CCCC1)C(=O)C1CCC(=O)N(CCCN2CCOCC2)C1 (stereo not given) 2.18%
CCCCCCn1c(N2CCCC2)nc2c1c(=O)[nH]c(=O)n2C 2.66%
O=C1CCCN1CCCNS(=O)(=O)c1ccccc1 10.7%
Cc1cc(C)nc(N/C(=N\S(=O)(=O)Cc2ccccc2)Nc2cccc(Cl)c2C)n1 8.54%
CC(C)CC(NC(=O)OC(C)(C)C)C(=O)NC(C(=O)N1CCCC1C(N)=O)C(C)C (stereo not drawn) (Boc-Leu-Val-Pro-NH2; configuration not given here) -6.98%
CC(C)(C)OC(=O)N1CCC[C@@H]1CO 1.69%
CCCC(=O)N1CC(=O)Nc2ccc(C)cc2C1c1ccccc1 (stereo not given) -6.57%
S=C(NCc1ccccc1)N1CCCCC1 0.84%
O=S(=O)(NCC(c1ccc2c(c1)OCO2)N1CCOCC1)c1ccc(Cl)cc1 (stereo not given) -2.72%
O=[n+]1c2c(n([O-])c3cc(F)c(F)cc31)CCCC2 -5.91%
CC(=O)c1c(C)n([O-])c2ccc(C)cc2[n+]1=O 0.85%
COc1ccc2c(c1)[n+](=O)c(C(C)=O)c(C)n2[O-] 7.33%
CC(=O)c1c(C)n([O-])c2cc(C)ccc2[n+]1=O -0.54%
Cc1ccc(NC2c3ncccc3C(=O)N2Cc2ccco2)c(C)c1 (stereo not given) -7.26%
O=C(CCSCCC(=O)N1CCCC1)N1CCCC1 0.69%
Cc1c(C)n2c(SCC(=O)NC3CCCCC3)nnc2[nH]c1=O 2.36%
CC(=O)c1c(N2CCN(c3ccc(F)cc3)CC2)nc(=S)n(Cc2ccccc2)c1C -9.08%
CCN(CC)CC(=O)Nc1ccc(-c2ccc(NC(=O)CN(CC)CC)c(OC)c2)cc1OC -5.12%
O=C(O)c1ccc(NC(=O)C(c2ccccc2)c2ccccc2)cc1 -7.69%
COc1cccc(C2c3[nH]c4ccccc4c3CCN2C(=O)Cn2cncn2)c1OC (stereo not given) -2.77%
CCN(CC)C(=O)Oc1nnc(SC(C)C)n1-c1ccc(Cl)cc1 -0.67%
O=C(Nc1nc(-c2ccccn2)cs1)c1ccc(Br)s1 8.88%
O=C(Nc1nc(-c2cccs2)cs1)c1ccc(Cl)s1 7.37%
CCOC(=O)c1c(C)[nH]c(C(=O)COC(=O)CNC(=O)c2ccccc2Cl)c1C -9.12%
Cc1occc1C(=O)NC(C)C(C)(C)C (stereo not given) 0.78%
Cc1ccccc1CSCCC(=O)NCCC1=CCCCC1 6.03%
Cn1c(=O)c(-c2ccccc2)nc2ccccc21 -3.46%
Cn1nc(-c2ccc(Cl)cc2)nc2c(=O)n(C)c(=O)nc1-2 20.5%
COc1ccc(CCNCC(O)Cn2c3ccccc3c3ccccc32)cc1OC (stereo not given) -4.43%
COc1ccccc1NCC(O)Cn1c2ccccc2c2ccccc21 (stereo not given) -3.61%
COc1ccc(NC(=O)C2=NN(C3CCS(=O)(=O)C3)C(=O)CC2)cn1 (stereo not given) 3.89%
O=C(CSc1oc(-c2cccs2)nc1S(=O)(=O)c1ccc(F)cc1)NCC1CCCO1 (stereo not given) -4.95%
CSC[C@H](NC(=O)Cc1c(C)c2cc3c(C)c(C)oc3cc2oc1=O)C(=O)N[C@@H](Cc1ccccc1)C(=O)O 5.06%
Cc1ccc(C(=O)CC(=O)c2ccccc2)cc1 6.5%
Cc1ccc(C(=O)Nc2ccccc2Sc2ccccc2)cc1 -6.94%
COc1cccc(NC(=O)CCC2CCN(C(=O)c3sccc3C)CC2)c1 -6.68%
O=C(CCNC(=O)c1ccc([N+](=O)[O-])cc1)NCCc1ccc(Cl)cc1 8.36%
COCCCn1c(=O)c2sccc2n2c(CCCC(=O)N(C)Cc3ccco3)nnc12 -1.76%
Cn1ccnc1SCC(=O)NC1CC1 6.54%
Cc1cc(Nc2ccccc2)nc(NCc2ccccc2)n1 19.9%
Cc1cc(Nc2cccc(F)c2)nc(NCc2ccccc2)n1 4.66%
Cc1[nH]c(=O)[nH]c(=O)c1S(=O)(=O)Nc1ccc(Cl)c([N+](=O)[O-])c1 5.49%
O=Cc1ccc2ccc3cccnc3c2n1 -0.13%
O=S1(=O)NC(=NCCc2ccccn2)c2ccccc21 10.3%
CCOC(=O)c1ccc2c(c1)NC(=O)C(N1CCN(c3ccc(OC)cc3)CC1)S2 (stereo not given) 8.89%
COc1ccc(N(C(=O)c2ccncc2)S(=O)(=O)c2cccs2)cc1 8.99%
Cc1ccccc1-n1c(SCC(=O)c2cc(C)n(C)c2C)nnc1-c1ccncc1 -15.5%
O=C(N/N=C/c1ccc[nH]1)c1cccc([N+](=O)[O-])c1 2.02%
O=C(N/N=C/c1ccc[nH]1)c1ccc([N+](=O)[O-])cc1 5.92%
Cn1c(CCCOc2ccc(Cl)cc2Cl)nnc1SCC(=O)Nc1ccc(F)c(Cl)c1 -2.33%
CCC(=O)c1ccc(OCC(=O)OCC(=O)c2cc(C)n(CC3CCCO3)c2C)cc1 (stereo not given) -5.94%
CCOC(=O)N1CCN(S(=O)(=O)c2ccc(C(=O)N(CCN(C)C)c3nc4ccc(Cl)cc4s3)cc2)CC1 14%
CCOc1c(Cl)cc(CNCc2ccncc2)cc1OC 2.05%
O=C(Nc1ncccc1O)C1CCN(S(=O)(=O)c2ccc3ccccc3c2)CC1 -9.16%
CCCn1c2c(c(=N)c3c1CCC3)CCCC2 -0.71%
CCn1c2c(c(=N)c3c1CCC3)CCC2 -5.05%
CCCCCn1c2c(c(=N)c3ccccc31)CCC2 12.1%
CCCCCCn1c2c(c(=N)c3c1CCC3)CCC2 12.9%
CCCCCCCn1c2c(c(=N)c3c1CCC3)CCCC2 5.7%
CCCCn1c2c(c(=N)c3c1CCC3)CCC2 -14.8%
CCn1c2c(c(=N)c3c1CCC3)CCCC2 -3.7%
CCOC(=O)Cn1c2c(c(=N)c3ccccc31)CCC2 3.57%
CCOn1c(SCC)nc2ccccc2c1=O 5.58%
CC(C)c1ccc(NC(=O)CCCN2C(=S)NC(C)(C)CC2C)cc1 (stereo not given) 3.65%
COC(=O)c1ccc(NC(=O)CN2CCN(c3ccccc3C)CC2)cc1 -8.21%
O=C(Nc1ccccc1)c1cc(S(=O)(=O)NCc2ccncc2)ccc1Cl -1.47%
CCc1c(C(=O)NNC(=S)NCC2CCCO2)csc1C (stereo not given) 8.11%
COc1ccc(OC)c(-c2csc(NC(=O)c3ccccc3F)n2)c1 -4.14%
Cc1cc(C)c2cc(C=O)c(Cl)nc2c1 3.78%
CCOC(=O)CN1CC23C=CC(O2)C(C(=O)NCc2ccc(C)cc2)C3C1=O (stereo not given) 10.7%
CC(C)CCNC(=O)C12CN(Cc3ccccc3)CC1C(c1ccc([N+](=O)[O-])cc1)=NO2 (stereo not given) 16.1%
CC(C(=O)NC1C=CS(=O)(=O)C1)N1C(=O)/C(=C\c2ccccc2)SC1=S (stereo not given) -3.24%
CC(C(=O)NC1C=CS(=O)(=O)C1)N1C(=O)/C(=C/c2cccc(Cl)c2)SC1=S (stereo not given) 27.8%
COc1ccc(/C=C2\SC(=S)N(C(C)C(=O)NC3C=CS(=O)(=O)C3)C2=O)cc1 (stereo not given) -13.9%
CC(C(=O)N(C)C1CCS(=O)(=O)C1)N1C(=O)/C(=C/c2ccc(F)cc2)SC1=S (stereo not given) 3.59%
Cc1nn(C)c(C(=O)N/N=C/c2cccc(Oc3ccccc3)c2)c1Br 8.95%
COc1ccc(CC(=O)N2CC3(C)CC2CC(C)(C)C3)cc1 (stereo not given) 1.16%
COc1ccc(F)c(CN2CCCC(CNS(=O)(=O)c3cccc4cccnc34)C2)c1 (stereo not given) -5.85%
CCCCCCn1ccc(=N)cc1 -2.46%
CCCCCCCCCCCCCCCCn1cc[n+](C)c1 22.9%
CCCC(=O)c1ccc(N2CCN(C(=O)OCC)CC2)c(F)c1 1.25%
O=C(N/N=C\c1ccc(-c2ccccc2[N+](=O)[O-])o1)C1COc2ccccc2O1 (stereo not given) 6.06%
O=C(N/N=C\c1ccc(O)c([N+](=O)[O-])c1)C1COc2ccccc2O1 (stereo not given) -12.2%
Cc1cc([N+](=O)[O-])cc(/C=N\NC(=O)C2COc3ccccc3O2)c1O (stereo not given) -5.46%
COc1cc(/C=N\NC(=O)C2COc3ccccc3O2)cc(OC)c1O (stereo not given) -4.27%
CC(C)[C@H](NC(=O)OCc1ccccc1)C(=O)OCC(=O)NC1(C#N)CCCC1 10.7%
CC1CCC/C(=N\NC(=O)Nc2ccccc2)C1 (stereo not given) 2.46%
COc1ccc2cc(C(=O)C3CCCN(C(=O)c4cnn(C(C)C)c4)C3)ccc2c1 (stereo not given) 2.9%
CN(CC(=O)Nc1ccc(F)cc1)C(=O)c1cccc(S(=O)(=O)N2CCN(c3ccccc3)CC2)c1 -1.79%
CC(C)(C)CN1CCN(CCCc2ccccc2)C(CCO)C1 (stereo not given) -4.44%
CCc1cc(CNC(=O)CC2C(=O)NCCN2Cc2c(F)cccc2Cl)on1 (stereo not given) -1.45%
Oc1ccc(/C=N/NC(=S)Nc2cccnc2)c(O)c1 29.1%
Oc1ccc(/C=N/NC(=S)Nc2cccnc2)c(O)c1O 8.35%
CCn1c(CNC(=O)C2CCCCC2)cc2cc(C)ccc21 -0.55%

— PubChem BioAssay AID1863 (Southern Research Specialized Biocontainment Screening …, 2009)
